Compound activity: PubChem, several laboratories
GLD-1 RNA inh = GLD-1/TGE RNA complex disruptors, primary screen, biochemical, fluorescence polarization | Female germline-specific tumor suppressor gld-1 (Caenorhabditis elegans), Q17339 | actives 0.44% (n = 320,000) | inhibition, % at 5.96 µM | purified GLD-1 + fluorescein TGE RNA;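 active means percent inhibition above a per-plate cutoff, the plate mean of test compounds plus 3 SD, cut at about 30% in these data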;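 further: 0% = DMSO wells with GLD-1 and probe and 100% = wells lacking GLD-1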
MCL1 BIM primary = inhibitors of MCL1 binding to BIM-BH3, primary screen, biochemical, fluorescence polarization; Induced myeloid leukemia cell differentiation protein Mcl-1 (Homo sapiens), Q07820; GST-MCL1 / FITC-Bim-BH3 fluorescence polarization; actives 0.68% (n = 320,000); AID 2057, 2009; inhibition, % at 10.9 µM;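 active means inhibition above the mean inhibition of all tested compounds plus 3 SD, set per campaign, cut at about 40% in these data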;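 further: 0% = DMSO wells and 100% = unlabeled Bim-BH3 peptide control; higher means more loss of mP so more displacement of Bim peptide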
Target sequence (Q07820 whole entry, looked up): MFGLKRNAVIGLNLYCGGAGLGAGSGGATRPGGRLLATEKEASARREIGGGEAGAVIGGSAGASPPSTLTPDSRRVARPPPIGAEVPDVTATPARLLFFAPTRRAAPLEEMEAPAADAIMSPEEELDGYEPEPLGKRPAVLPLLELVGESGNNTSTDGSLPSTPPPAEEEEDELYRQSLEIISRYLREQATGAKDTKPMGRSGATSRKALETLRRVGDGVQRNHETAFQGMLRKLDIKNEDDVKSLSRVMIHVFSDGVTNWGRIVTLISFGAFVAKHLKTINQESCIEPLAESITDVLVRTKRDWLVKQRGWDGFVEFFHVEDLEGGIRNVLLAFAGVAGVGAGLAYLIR
eLon inh = inhibitors of E. coli Lon protease, primary screen, biochemical, fluorescence polarization; actives 0.42% (n = 360,000); purified E. coli Lon protease; inhibition, % at 7.94 µM; P0A9M0; in the data active means inhibition above about 13%, passing the limit was not always enough;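 further: 0% = enzyme with probe and DMSO and 100% = no enzyme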
Keap1 Nrf2 FP = Keap1-Nrf2 protein-protein interaction inhibitors, primary screen, biochemical, fluorescence polarization, single point. Kelch-like ECH-associated protein 1 (Homo sapiens), Q14145. inhibition, % at 9.4 µM. Keap1 Kelch-Nrf2 peptide fluorescence polarization, 1536-well. AID 504523, 2011. actives 0.15% (n = 340,000); in the data active means inhibition above about 12%;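 further: human Keap1 Kelch domain with fluorescein labeled Nrf2 9mer peptide probe; 0% = neutral control wells and 100% = peptide positive control; higher means more block of Keap1 binding to Nrf2 peptide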
BCLXL inh = inhibitors of human Bcl-xL, primary screen, biochemical, fluorescence polarization, HTS; inhibition, % at 10.9 µM; GST-Bcl-xL / FITC-Bim BH3 peptide fluorescence polarization; actives 0.7% (n = 320,000); Bcl-2-like protein 1 (Homo sapiens), Q07817;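 active means inhibition above the mean of all tested compounds plus 3 SD, cutoff set per campaign, cut at about 30% in these data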;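 further: 0% = DMSO wells and 100% = unlabeled Bim-BH3 peptide competitor; inhibitors lower millipolarization by displacing the labeled peptide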
C-LANA FP = inhibitors of KSHV C-LANA binding to DNA, primary screen, biochemical, fluorescence polarization, FAM-LBS DNA, MBP-C-LANA, single point; AID 504423, 2011; Kaposi's sarcoma herpesvirus LANA C-terminal domain (residues 932-1162) DNA binding; inhibition, % at 9 µM; actives 0.078% (n = 340,000);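 active means highest replicate inhibition at or above 60% at 9 µM, even if other replicates fall short; inactive means all replicates below 60% inhibition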;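 further: 0% = neutral control wells and 100% = 4 µM acridine orange control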
* = called active by the depositor. Only some compounds are listed: those with a hit (about 1.3% of all), similar ones and a draw of the others.

`CC(C)OCCCn1c(=NC(=O)c2ccncc2)c(C#N)cc2c(=O)n3ccccc3nc21` gave GLD-1 RNA inh 17.5, MCL1 BIM primary 36.9, eLon inh -2.7, Keap1 Nrf2 FP -1.4, BCLXL inh 34.2* and C-LANA FP -1.6.
For COc1cc(-c2nnc(COC(=O)c3nn(CC(C)C)c(=O)c4ccccc34)o2)cc(OC)c1OC the results were GLD-1 RNA inh -5.5, MCL1 BIM primary -0.3, eLon inh -4.6, Keap1 Nrf2 FP -1.9, BCLXL inh 2.0 and C-LANA FP 2.1.
Screening COc1ccc(OC)c(NCCN2C(=O)c3ccccc3C2=O)c1 returned eLon inh -0.7.
For CCN1/C(=C/c2ccc3cccc(C)c3[n+]2CC)Sc2ccccc21 the results were GLD-1 RNA inh 47.1*, MCL1 BIM primary -37.0, eLon inh -140.5, Keap1 Nrf2 FP -22.8, BCLXL inh -21.7 and C-LANA FP -52.2.
Screening CCCCc1cn([C@@H](CCCCN)C(=O)N2CCNCC2)nn1 returned GLD-1 RNA inh 25.1, MCL1 BIM primary 35.6, eLon inh 11.0, Keap1 Nrf2 FP 4.6, BCLXL inh 39.0* and C-LANA FP 10.7.
Screening Cc1ccc(S(=O)(=O)NCC(=O)N(CC2CCCO2)C(C(=O)NC2CCCCC2)C(C)C)cc1 (stereo unspecified) returned GLD-1 RNA inh 0.8, MCL1 BIM primary -4.2, eLon inh 3.4, Keap1 Nrf2 FP -5.1, BCLXL inh 3.4 and C-LANA FP -0.6.
`COC(=O)C(Cc1ccc(O)cc1)NC(=O)CCc1nc2ccccc2s1` (stereo unspecified) gave GLD-1 RNA inh -0.7, MCL1 BIM primary -5.2, eLon inh -8.3, Keap1 Nrf2 FP -0.5, BCLXL inh -0.6 and C-LANA FP -0.1.
Screening CC(=O)C(=Nc1ccccc1Cl)NNc1ccc(Cl)cc1 returned GLD-1 RNA inh 5.3, MCL1 BIM primary 30.8, eLon inh -0.2, Keap1 Nrf2 FP -6.9, BCLXL inh 30.6* and C-LANA FP 2.4.
`COC(=O)c1ccc2c(c1)C(C)(C)C(/C=C/c1ccccc1O)=[N+]2C` gave GLD-1 RNA inh 39.7*, MCL1 BIM primary -40.5, eLon inh -44.8, Keap1 Nrf2 FP -112.9, BCLXL inh -4.7 and C-LANA FP -1.5.
Screening O=C(Cc1ccc(Br)cc1)N1CCN(c2ccc(F)cc2)CC1 returned GLD-1 RNA inh -1.0, MCL1 BIM primary 4.0, eLon inh -4.6, Keap1 Nrf2 FP 3.1, BCLXL inh 2.9 and C-LANA FP 0.3.
For COc1ccccc1N1CCN(/N=C/c2cccc(Cl)c2)CC1 the results were GLD-1 RNA inh 3.5, MCL1 BIM primary -5.3, eLon inh 0.7, Keap1 Nrf2 FP 2.1, BCLXL inh 32.5* and C-LANA FP -1.6.
N#C/C(=C\c1ccccc1[N+](=O)[O-])C(=O)Nc1ccc(S(N)(=O)=O)cc1 was read as GLD-1 RNA inh 28.9, MCL1 BIM primary 28.8, eLon inh 8.2, Keap1 Nrf2 FP 0.2, BCLXL inh 33.5* and C-LANA FP 2.4.
`Cc1ccc(S(=O)(=O)N/N=C/c2cc(Br)c(C)o2)cc1` gave GLD-1 RNA inh 12.5, MCL1 BIM primary 11.0, eLon inh 16.6*, Keap1 Nrf2 FP -3.6, BCLXL inh 10.5 and C-LANA FP -0.5.
`O=C(CSCc1ccc(C(=O)O)cc1)Nc1ccc2ccccc2c1` gave GLD-1 RNA inh 1.7, MCL1 BIM primary -2.0, eLon inh 1.6, Keap1 Nrf2 FP -1.1, BCLXL inh 1.3 and C-LANA FP -0.4.
O=C1NC(c2ccc(Br)cc2)Nc2ccccc21 (stereo unspecified) was read as GLD-1 RNA inh 0.1, MCL1 BIM primary 6.1, eLon inh -2.1, Keap1 Nrf2 FP -6.3, BCLXL inh 6.3 and C-LANA FP 106.9*.
For O=C(OCc1ccc(C(=O)c2ccccc2)cc1)c1cccc(-c2nnc(-c3ccccc3)o2)c1 the results were GLD-1 RNA inh -1.1, MCL1 BIM primary -3.0, eLon inh 16.4*, Keap1 Nrf2 FP -0.5, BCLXL inh 0.3 and C-LANA FP -0.4.
O=C(c1ccco1)N1CCN(Cc2cc(=O)oc3cc(O)ccc23)CC1 was read as GLD-1 RNA inh -2.8, MCL1 BIM primary -2.6, eLon inh -9.2, Keap1 Nrf2 FP -0.2, BCLXL inh -4.7 and C-LANA FP -0.1.
